High-throughput results from PubChem BioAssay.
TDP1 cell CPT: growth inhibition of DT40 Tdp1-/-;hTDP1 cells with camptothecin (screen for TDP1 inhibitors); chicken DT40 Tdp1-/-;hTDP1 cells + 20 nM CPT, ATP luminescence, 48 h; Potency, µM (doses to about 46.2 µM), actives largely listed as inhibitors; 12% of 420,000 active; further: nearly all actives have a fitted effect of over 55% in size
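Cell growth measured by CellTiter-Glo luminescence after a minimum 48 h, 37 C compound exposure with 20 nM CPT in Tdp1-knockout DT40 cells stably expressing hTDP1, seeded 400/well; qHTS titration format.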
IL1B secr inh: inflammasome signaling inhibition, IL-1 beta readout; activity change, % at 57.5 µM; 4.7% of 360,000 active; THP-1 LPS/ATP IL-1B secretion, AlphaLISA, 16 h; stronger effect = lower value; in the data active means activity change below about -50%; inconclusive means mostly about -30% to -49%
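THP-1 cells pretreated 1 hr with compounds (up to 57.5 uM final), then stimulated with LPS (250 ng/mL final) plus ATP (1.25 mM final); secreted IL-1B measured by AlphaLISA after 16 hr, decreased signal indicating inhibition.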
ELG1 DNA repair: inhibitors of ELG1-dependent DNA repair in HEK293T cells | Potency, µM (titrated, usually from 46.1 µM), usual class: inhibitors | HEK293T ELG1-luciferase reporter, luminescence, 16 h; DNA damage induced by 5-fluorouridine | 2.3% of 330,000 active; further: nearly all actives have a fitted effect of over 55% in size
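In this reporter screen, reduction of luminescence relative to DMSO vehicle indicated activity. Compounds and 5-fluorouridine were added together to 2,000 cells per well, incubated for 16 hr at 37 °C, then developed with ONE-Glo.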
Giardia kill: Giardia lamblia killing | AID 540267 | Giardia lamblia trophozoite viability | activity change, % at 7.66 µM, hits read low | 0.15% of 340,000 active; in the data active means activity change below about -80%; inconclusive means between about -30% and that limit;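 further: parasites exposed to compound for two days anaerobically before the ATP read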
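Trophozoite viability was measured as ATP-dependent luminescence, read 15-30 min after reagent addition. Before that, parasites at 100 cells/well were exposed to compounds for 48 h, anaerobically, at 37 deg C.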
DT40 TDP1 no CPT: qHTS for Inhibitors of human tyrosyl-DNA phosphodiesterase 1 (TDP1): qHTS in cells in absence of CPT. DT40 Tdp1-/- hTDP1 cells, no CPT, ATP luminescence, 48 h. Potency, µM (highest dose often 46.2 µM), most hits filed as inhibitors. 15% of 420,000 active; further: nearly all actives have a fitted effect of over 55% in size
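Seeded 400 DT40-hTDP1 cells/well (vehicle DMSO, no 20 nM CPT); pinned compounds; ≥48 hr at 37 °C; CellTiter-Glo luminescence as viability measure.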
TDP1 inh: TDP1 (human) enzyme inhibition; Q9NUW8; recombinant TDP1, AlphaScreen DNA substrate cleavage; Potency, µM (series often up to 130 µM), actives largely listed as inhibitors; 0.28% of 350,000 active; AID 485290; further: nearly all actives have a fitted effect of over 40% in size
Target sequence (Q9NUW8 whole entry, looked up): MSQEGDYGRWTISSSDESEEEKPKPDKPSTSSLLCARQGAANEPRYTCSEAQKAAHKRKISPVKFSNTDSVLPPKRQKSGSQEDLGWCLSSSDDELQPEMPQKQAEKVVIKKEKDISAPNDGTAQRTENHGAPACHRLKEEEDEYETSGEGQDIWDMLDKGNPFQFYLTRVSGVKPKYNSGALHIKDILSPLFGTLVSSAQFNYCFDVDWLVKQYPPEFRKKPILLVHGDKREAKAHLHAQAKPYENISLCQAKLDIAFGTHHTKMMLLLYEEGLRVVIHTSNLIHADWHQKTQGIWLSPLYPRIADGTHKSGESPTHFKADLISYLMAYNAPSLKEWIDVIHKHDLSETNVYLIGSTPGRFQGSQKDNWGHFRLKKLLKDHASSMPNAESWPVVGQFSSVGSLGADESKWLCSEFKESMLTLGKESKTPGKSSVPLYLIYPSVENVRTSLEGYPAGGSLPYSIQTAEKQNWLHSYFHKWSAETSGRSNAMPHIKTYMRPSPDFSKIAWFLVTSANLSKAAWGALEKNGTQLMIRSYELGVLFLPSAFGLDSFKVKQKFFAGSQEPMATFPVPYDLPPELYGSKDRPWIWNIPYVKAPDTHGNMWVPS
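E. coli-derived human Tdp1, 1 nM final. Cpd preinc 15 min RT; substrate 15 nM final, 5 min RT; AS bead mix 10 ug/ml final, 10 min RT. Signal loss = tyrosine-FITC cleavage. No-enzyme wells = max signal.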
Numbers stand for hits; 0 = inactive; ? = inconclusive; - = no result given. The list is not random: actives were taken first. Their share in the collection is about 19%. Unless noted, the call rests on the fitted dose curve; in most records, active means well fitted curve in the direction sought with a large enough effect; inconclusive means small, poorly fitted or top-dose-only effect, or another doubt; inactive means no such curve, though single readings can be large; an effect the other way counts as inactive or inconclusive.

SMILES | TDP1 cell CPT | IL1B secr inh | ELG1 DNA repair | Giardia kill | DT40 TDP1 no CPT | TDP1 inh
O=C(CNC(=O)c1ccncc1)OC(C(=O)Nc1cc(C(F)(F)F)ccc1Cl)c1ccccc1 (centres undefined) | - | - | - | - | - | 0
Cc1ccc(Nc2c([N+](=O)[O-])ccc3c2=NC2(CCCCC2)N=3)cc1 | 16µM | 0 | 0 | 0 | 23µM | 0
Cn1cc(C(=O)CCl)c2ccccc21 | 2.3µM | -100 | 0 | 0 | 4.6µM | 0
COc1ccccc1C(=O)ON=C1c2ccccc2-c2ccccc21 | 0 | 0 | ? | 0 | 23µM | 0
Cc1ccc(OCCCNCCO)c(Br)c1 | 4.61µM | -59.9 | 0 | 0 | 4.61µM | 0
O=C(Cn1nc(-c2nn(CC(=O)c3ccccc3)c3[n+]2CCCCC3)[n+]2c1CCCCC2)c1ccccc1 | 0 | 0 | 0 | 0 | 0 | 0
CCCNC(=O)C1(C)CCN(C(=O)C2(c3ccc(Cl)cc3)CCCC2)C1 (centres undefined) | ? | 0 | - | - | ? | -
O=C(CSc1nnc2ccc(-c3ccc(Br)cc3)nn12)NCC1CCCO1 (centres undefined) | 20.6µM | ? | 0 | 0 | ? | -
COc1ccc(CCC(C)NCc2cc(OC)cc(OC)c2)cc1 (centres undefined) | ? | 0 | 0 | 0 | ? | 0
c1ccc(CN2CCC(Nc3ncnc4sccc34)CC2)cc1 | 0 | 0 | 6.51µM | 0 | 0 | 0
CCC(C)N(C(=O)Cn1cnc2c1c(=O)n(C)c(=O)n2C)C1CCS(=O)(=O)C1 (centres undefined) | 0 | 0 | 0 | 0 | 0 | 0
COC(=O)N1CCCCC1c1cc(C(=O)Nc2ccc(OC)cc2C)no1 (centres undefined) | 0 | 0 | - | - | 0 | -
Cc1onc(-c2c(F)cccc2Cl)c1C(=O)NCCO | 0 | 0 | 0 | 0 | 0 | 0
CCN(C(=O)CCc1nc(-c2ccc(C)cc2)no1)c1cc(C)ccc1C | 18µM | - | - | - | 23µM | 0
C[N+]1(C2CCC3CCCC2C3O)CCCCC1 (centres undefined) | 0 | 0 | 0 | 0 | 0 | 0
CCc1cccc(C)c1Nc1c(-c2cccc(O)c2)nc2sccn12 | 14.6µM | - | - | - | 16.4µM | 0
CCOc1ccccc1OCCCC(=O)NNC(=O)c1nn(C)c(=O)c2ccccc12 | 0 | 0 | 0 | 0 | 0 | 0
CCCCN1CC(Br)C(=O)NC1=O (centres undefined) | 14.6µM | 0 | - | 0 | 18.4µM | -
C[C@@H]1CN([C@@H](C)CO)C(=O)CCCn2nncc2CO[C@@H]1CN(C)C(=O)Nc1ccccc1C(F)(F)F | 0 | 0 | - | - | 0 | -
O=C(Nc1ccccc1-c1ccccc1)C1CCCC1 | 6.5µM | 0 | 0 | 0 | 6.5µM | 0
CC(=O)N1C(=O)C2(C(C#N)=C(N)Oc3n[nH]c(-c4ccccn4)c32)c2ccccc21 (centres undefined) | ? | 0 | 0 | 0 | 18µM | 0
CCCN1CCC(=O)N([C@H](COc2ccccc2)CC(C)C)CC1 | ? | 0 | 0 | 0 | ? | -
CCOc1ccc(S(=O)(=O)Nc2ccc(F)cc2)c(C)c1C | 25.9µM | 0 | ? | 0 | 20.6µM | 0
COc1cc(OC)c(N(C)C(=O)Nc2cn(CC(C)C)c(=O)c3ccccc23)cc1Cl | 21µM | - | - | - | 23µM | 0
CCc1nnc(SC(CC)C(=O)Nc2cc(C)ccc2C)c2cc3occc3n12 (centres undefined) | 18.4µM | - | - | - | 14.6µM | 0
SMILES | TDP1 cell CPT | IL1B secr inh | ELG1 DNA repair | Giardia kill | DT40 TDP1 no CPT | TDP1 inh
O=C(Nc1ncc(S(=O)(=O)c2ccc([N+](=O)[O-])cc2)s1)c1cccnc1 | 5.8µM | ? | 0 | 0 | 18µM | 0
CCCOc1ccc(/C=N/Nc2ccccn2)cc1OC | 0 | 0 | ? | 0 | 0 | 0
COc1cccc(-c2cncnc2NCc2cccc(C)c2)c1 | ? | - | - | - | 23µM | -
c1ccc(-n2nnnc2Sc2ncnc3sc4c(c23)CCCC4)cc1 | 4.11µM | 0 | ? | 0 | 3.26µM | 0
N#Cc1ccccc1Cn1c(=O)n(-c2ccc(F)c(Cl)c2)c(=O)c2sccc21 | 0 | - | - | - | ? | 0
C[C@@]12CCC(O)C[C@H]1CCc1ccccc12 (some centres undefined) | 0 | - | - | - | 0 | 0
CS(=O)(=O)c1ccc(NC(=O)C2CCCN(C(=O)c3ccc(Cl)cc3)C2)cc1 (centres undefined) | 0 | 0 | 0 | 0 | ? | 0
Cc1nn(Cc2ccccc2)c(Cl)c1C(=O)OCC#N | 0 | 0 | 0 | 0 | 0 | 0
Cc1nn(C)c(Cl)c1S(=O)(=O)N1CCC(CO)(CCc2ccccc2)CC1 | 0 | 0 | 0 | 0 | ? | 0
Cc1ccnc2ccccc12 | 0 | - | - | - | 0 | -
COC(=O)c1ccc2nc(-c3ccc(C#N)cc3)c(Cc3cccc(Cl)c3)n2c1 | 20.6µM | 0 | - | - | 20.6µM | -
Cc1cc(N2C(=O)C3C4CC(c5ccccc5)C(C4)C3C2=O)no1 (centres undefined) | 0 | 0 | 0 | 0 | 0 | 0
Cc1cc(OCCOCCNCc2ccccc2)ccc1C(C)C | 18.4µM | -63.2 | 0 | 0 | 11.6µM | -
COc1ccc(Cl)cc1NC(=O)CSc1ccc(-c2sc(C)nc2C)nn1 | 13µM | - | - | - | 10.3µM | 0
CN(C)c1ccc(NC(=S)c2ccccn2)cc1 | 4.6µM | 0 | ? | ? | 5.2µM | 0
O=S(=O)(c1ccccc1)N1CCC2(CCN(c3cccc(-c4ccccc4)c3)CC2)CC1 | 0 | - | - | - | 0 | -
Nc1nn(-c2ccccc2)nc1C(=O)OCc1c(F)cccc1Cl | 0 | - | - | - | 0 | 0
O=C(COc1ccc(F)cc1)N(Cc1ccco1)C1CCS(=O)(=O)C1 (centres undefined) | 0 | 0 | 0 | 0 | 0 | 0
Cc1ccc(N(C)C(=O)C2CCCN(c3ncnc4c3nc3n4CCCCC3)C2)cc1C (centres undefined) | ? | - | - | - | 9.2µM | 0
O=C(O)CCc1ccc2ccccc2c1 | 0 | - | - | - | 0 | -
c1ccc(SCCN2CCN(c3ccccc3)CC2)cc1 | 0 | 0 | 0 | 0 | 0 | -
O=C(N/N=C/c1cc(Br)ccc1O)C(c1ccncc1)N1CCOCC1 (centres undefined) | 4.11µM | 0 | 0 | 0 | 8.2µM | 0
